# PubChem BioAssay AID652016 (National Center for Advancing Translational Sciences (NCATS), 2013)
# Inconclusive results are not listed. A call without a number means that no potency is given here. The source made the active and inactive calls. Calls follow the shape of the dose curve; as a rule, active = well fitted inhibition curve with a large enough effect; inconclusive = small, poorly fitted or top-dose-only effect; inactive = flat fitted curve, though single readings scatter.
# Biological target: Luciferin 4-monooxygenase (Photinus pyralis) (UniProt P08659)
# Assay: qHTS Assay for Inhibitors of Firefly Luciferase from the GSK Published Protein Kinase Inhibitor Set
# Settings: purified firefly luciferase, luminescence inhibition; series mostly up to 57.5 µM
# In short: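 Enzyme-level luminescence assay: compounds titrated (about 60uM down to 300pM) into substrate buffer (10uM ATP, 10uM D-luciferin, pH 7.5 Tris acetate with Mg, Tween-20, BSA), then 10nM firefly luciferase added; read after ~5 min.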
# Potency is read from the fitted curve at half-maximal effect.
# Luciferin 4-monooxygenase (Photinus pyralis), sequence (P08659 whole entry, looked up): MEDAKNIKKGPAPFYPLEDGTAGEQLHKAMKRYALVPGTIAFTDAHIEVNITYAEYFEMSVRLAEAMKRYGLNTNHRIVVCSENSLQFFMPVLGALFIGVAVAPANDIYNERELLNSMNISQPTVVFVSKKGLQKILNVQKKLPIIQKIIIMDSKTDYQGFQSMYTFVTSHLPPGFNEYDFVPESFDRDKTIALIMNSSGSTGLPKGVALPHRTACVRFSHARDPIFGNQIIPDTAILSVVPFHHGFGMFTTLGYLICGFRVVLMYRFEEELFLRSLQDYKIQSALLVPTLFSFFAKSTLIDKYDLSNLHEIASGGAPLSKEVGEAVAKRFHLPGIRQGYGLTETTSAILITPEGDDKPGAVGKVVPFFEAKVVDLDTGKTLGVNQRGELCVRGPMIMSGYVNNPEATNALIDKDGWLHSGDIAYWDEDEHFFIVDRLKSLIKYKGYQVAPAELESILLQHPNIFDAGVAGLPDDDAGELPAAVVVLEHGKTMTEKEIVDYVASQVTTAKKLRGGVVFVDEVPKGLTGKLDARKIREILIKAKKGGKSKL
row,SMILES,Potency
1,COc1ccc(-c2nn3ncccc3c2-c2ccnc(Nc3ccc(Cl)c(C(F)(F)F)c3)n2)cc1,inactive
2,CCS(=O)(=O)c1ccc(OC)c(Nc2ncc(-c3cccc(C(C)=O)c3)o2)c1,inactive
3,NS(=O)(=O)c1ccc(-c2ccc3c(NC(=O)C4CC4)n[nH]c3c2)cc1,inactive
4,Fc1ccc(-c2ncn(C3CCNCC3)c2-c2ccnc(Oc3ccc(Oc4ccccc4)cc3)n2)cc1,inactive
5,FC(F)(F)c1ccc(-c2nn3ncccc3c2-c2ccnc(Nc3ccc4c(c3)OCCO4)n2)cc1,inactive
6,O=C1NC(=O)C(c2ccc(Cl)cc2)=C1Nc1ccc(Cl)c(C(=O)O)c1,inactive
7,Fc1ccc(Oc2nccc(-c3c(-c4ccc(F)cc4)ncn3C3CCNCC3)n2)cc1,inactive
8,ON=C1CCc2cc(-c3nc(C4CCNCC4)[nH]c3-c3ccncc3)ccc21,inactive
9,COc1ccc(CNC(=O)c2ccc(-c3cc(-c4nnc(C)o4)ccc3C)cc2)cc1,inactive
10,COc1ccc2nc3c4nc5ccc(OC)cc5c4c4c(=O)[nH]c(=O)c4c3c2c1,inactive
11,NC(=O)CCc1ccccc1Oc1nccc(-c2c(-c3ccc(F)cc3)ncn2C2CCNCC2)n1,inactive
12,COc1ccc(-c2cc3c(N)ncnc3o2)cc1,6.51 µM (active)
13,O=C(Nc1ccc(Oc2ccc3nc(NC(=O)c4ccccc4)[nH]c3c2)cc1)Nc1cc(C(F)(F)F)ccc1F,inactive
14,N#Cc1cccc(Nc2ncc(-c3ccccc3)o2)c1,1.03 µM (active)
15,COC(=O)Nc1nc2ccc(Oc3ccc(NC(=O)Nc4ccccc4)cc3)cc2[nH]1,14.6 µM (active)
16,COc1cc2ncn(-c3cc(OCc4ccccc4Cl)c(C(N)=O)s3)c2cc1OC,inactive
17,Fc1cccc(COc2ccc(Nc3ncnc4sc(-c5cccs5)cc34)cc2Cl)c1,inactive

row,SMILES,Potency
1,CCOc1ccc2c(-c3ccnc(Nc4cccc(C(F)(F)F)c4)n3)cnn2n1,inactive
2,Fc1ccc(-c2cc(-c3cn[nH]c3-c3ccccn3)ccn2)cc1,inactive
3,CCN1CCC(CC(=O)Nc2n[nH]c3nc(-c4cccs4)c(Br)cc23)CC1,inactive
4,COC(=O)c1ccc2c(c1)/C(=C/c1cc(Br)c(O)c(Br)c1)C(=O)N2,20.6 µM (active)
5,Cc1cc(O)cc(C)c1C=Cc1cncc(C(N)=O)c1,inactive
6,CN1CCC(n2cnc(-c3ccc(F)cc3)c2-c2ccnc(Nc3ccccc3)n2)CC1,inactive
7,C#Cc1cccc(Nc2ncnc3ccc(OCCCCNCCS(C)(=O)=O)cc23)c1,inactive
8,CCCNc1cccc(-n2ncc3c(NN=Cc4ccncc4)ncnc32)c1,inactive
9,CCn1c(-c2nonc2N)nc2c(C#CCN)ncc(OCCCN)c21,inactive
10,CCn1c(-c2nonc2N)nc2ccccc21,inactive
11,NCc1ccc(-c2nc(-c3ccc(Cl)c(O)c3)c(-c3ccncc3)[nH]2)cc1,inactive
12,Clc1ccc(CNc2nccc(-c3cnn4ncccc34)n2)cc1,inactive
13,CC(C)=Cc1cccc2[nH]c(O)c(N=Nc3ccc(S(N)(=O)=O)cc3)c12,inactive
14,COc1cc(Nc2ncc(-c3ccccc3)o2)cc(OC)c1,6.51 µM (active)
15,Cc1ccc(Nc2ccnc(Nc3cccc(C(N)=O)c3)n2)cc1O,1.46 µM (active)
16,CCn1c(-c2nonc2N)nc2cncc(C(=O)NCCNC)c21,inactive
